Read-out in assay [1]: Vascular cell adhesion molecule 1 (VCAM1), VCAM1 (gene 7412)
As to the kind of experiment: BSK_4H_VCAM1: BioMAP Diversity Plus: 4H Assay for Vascular cell adhesion molecule 1 (VCAM1) Biomarker Activity (AID 2283033). The note with it: primary human endothelial cells (HUVEC); actives raise or lower the signal. A digest of the protocol:
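VCAM-1 ELISA read 24 h after chemical dosing of HUVEC in the BioMAP 4H system, with gain or loss of signal fitted relative to DMSO. Parallel SRB staining (560 nm) checked overt cytotoxicity.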

Read-out in assay [2]: Interferon-gamma inducible Protein 10 (IP10), CXCL10 (gene 3627)
Kind of assay: BSK_BE3C_IP10: BioMAP Diversity Plus: BE3C Assay for Interferon-gamma inducible Protein 10 (IP10) Biomarker Activity (AID 2283034). The note with it: primary human bronchial epithelial cells; actives raise or lower the signal. Summed up:
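IP-10 quantified by ELISA in human primary bronchial epithelial cell cultures at 24 hours post-dosing. Gain or loss of signal fitted relative to DMSO; parallel SRB staining assessed overt cytotoxicity.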

Read-out in assay [3]: Monokine induced gamma interferon (MIG), CXCL9 (gene 4283)
As to the kind of experiment: BSK_BE3C_MIG: BioMAP Diversity Plus: BE3C Assay for Monokine induced gamma interferon (MIG) Biomarker Activity (AID 2283035). The note with it: primary human bronchial epithelial cells; actives raise or lower the signal. Summed up:
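hu bronchial epithelial 1° cells, 24 h cpd; MIG by ELISA; bidirectional fit, DMSO = baseline.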

Read-out in assay [4]: Plasminogen activator inhibitor-1 (PAI1), SERPINE1 (gene 5054)
As to the kind of experiment: BSK_BE3C_PAI1: BioMAP Diversity Plus: BE3C Assay for Plasminogen activator inhibitor-1 (PAI1) Biomarker Activity (AID 2283037). The note with it: primary human bronchial epithelial cells; actives raise or lower the signal. Summed up: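 PAI-1 was measured by ELISA in human primary bronchial epithelial cultures 24 h after chemical dosing, with cytotoxicity checked by SRB total-protein staining in parallel cultures. Activity was fitted in both directions relative to DMSO.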

Read-out in assay [5]: urokinase plasminogen activator (uPA), PLAU (gene 5328)
As to the kind of experiment: BSK_BE3C_uPA: BioMAP Diversity Plus: BE3C Assay for urokinase plasminogen activator (uPA) Biomarker Activity (AID 2283038). The note with it: primary human bronchial epithelial cells; actives raise or lower the signal. A digest of the protocol: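 Bronchial epithelial cells (human, primary); chemical 24 h; uPA by ELISA; bidirectional fit vs DMSO. SRB (0.1%, after 10% TCA fixation, 560 nm) in parallel cultures for cytotoxicity.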

Read-out in assay [6]: Interleukin-6 (IL6), IL6 (gene 3569)
Kind of assay: BSK_CASM3C_IL6: BioMAP Diversity Plus: CASM3C Assay for Interleukin-6 (IL6) Biomarker Activity for (AID 2283040). The note with it: primary human coronary artery smooth muscle cells; actives raise or lower the signal.

Read-out in assay [7]: Tissue plasminogen activator (tPA), PLAT (gene 5327)
As to the kind of experiment: BSK_BE3C_tPA: BioMAP Diversity Plus: BE3C Assay for Tissue plasminogen activator (tPA) Biomarker Activity (AID 2283041). The note with it: primary human bronchial epithelial cells; actives raise or lower the signal. Summed up: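 tPA measured by ELISA 24 h after dosing human primary bronchial epithelial cells (BE3C system). Changes in either direction were fitted against DMSO. Parallel cultures were stained with SRB to flag overt cytotoxicity.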

Read-out in assay [8]: Interleukin-8 (IL8), CXCL8 (gene 3576)
Kind of assay: BSK_CASM3C_IL8: BioMAP Diversity Plus: CASM3C Assay for Interleukin-8 (IL8) Biomarker Activity (AID 2283042).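 Further: IL-8 protein level quantified by ELISA.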 The note with it: primary human coronary artery smooth muscle cells; actives raise or lower the signal.

Read-out in assay [9]: Human Leukocyte Antigen - DR isotype (HLADR), HLA-DRA (gene 3122)
Kind of assay: BSK_CASM3C_HLADR: BioMAP Diversity Plus: CASM3C Assay for Human Leukocyte Antigen - DR isotype (HLADR) Biomarker Activity (AID 2283043).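 Further: cell-surface HLA-DR protein level quantified by ELISA.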 The note with it: primary human coronary artery smooth muscle cells; actives raise or lower the signal.

Read-out in assay [10]: Macrophage colony-stimulating factor (MCSF), CSF1 (gene 1435)
As to the kind of experiment: BSK_CASM3C_MCSF: BioMAP Diversity Plus: CASM3C Assay for Macrophage colony-stimulating factor (MCSF) Biomarker Activity (AID 2283044).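 Further: M-CSF protein amount quantified by ELISA after 24 h exposure.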 The note with it: primary human coronary artery smooth muscle cells; actives raise or lower the signal.

Read-out in assay [11]: Low-density lipoprotein receptor (LDLR), LDLR (gene 3949)
Kind of assay: BSK_CASM3C_LDLR: BioMAP Diversity Plus: CASM3C Assay for Low-density lipoprotein receptor (LDLR) Biomarker Activity (AID 2283045).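 Further: LDLR protein level on the cell surface quantified by ELISA.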 The note with it: primary human coronary artery smooth muscle cells; actives raise or lower the signal.

Read-out in assay [12]: Monocyte Chemoattractant Protein-1 (MCP1), CCL2 (gene 6347)
As to the kind of experiment: BSK_CASM3C_MCP1: BioMAP Diversity Plus: CASM3C Assay for Monocyte Chemoattractant Protein-1 (MCP1) Biomarker Activity (AID 2283046).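 Further: MCP-1 level quantified by ELISA 24 h after dosing.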 The note with it: primary human coronary artery smooth muscle cells; actives raise or lower the signal.

Assay [13] in a line: BSK_CASM3C_Proliferation: Cell Proliferation Assessment in the BioMAP Diversity Plus: CASM3C Assay (AID 2283047).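 Further: sulforhodamine B total protein stain as relative cell number at 560 nm; sub-confluent cells exposed 48 h before staining; fitted both ways against DMSO so gain or loss of cell number.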 The note with it: primary human coronary artery smooth muscle cells.
Read-out in assay [14]: Monokine induced gamma interferon (MIG), CXCL9 (gene 4283)
Kind of assay: BSK_CASM3C_MIG: BioMAP Diversity Plus: CASM3C Assay for Monokine induced gamma interferon (MIG) Biomarker Activity (AID 2283048).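 Further: MIG protein level measured by ELISA.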 The note with it: primary human coronary artery smooth muscle cells; actives raise or lower the signal.

Read-out in assay [15]: serum amyloid A (SAA), SAA1 (gene 6288)
As to the kind of experiment: BSK_CASM3C_SAA: BioMAP Diversity Plus: CASM3C Assay for serum amyloid A (SAA) Biomarker Activity (AID 2283049).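 Further: SAA protein level quantified by ELISA.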 The note with it: primary human coronary artery smooth muscle cells; actives raise or lower the signal.

The nature of assay [16]: BSK_CASM3C_SRB: Viability Assessment in the BioMAP Diversity Plus: CASM3C Assay (AID 2283050).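 Further: cells exposed to compound for 24 h.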 The note with it: primary human coronary artery smooth muscle cells.
Read-out in assay [17]: Thrombomodulin, THBD (gene 7056)
Kind of assay: BSK_CASM3C_Thrombomodulin: BioMAP Diversity Plus: CASM3C Assay for Thrombomodulin Biomarker Activity (AID 2283051).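 Further: thrombomodulin protein level measured by ELISA 24 h after dosing.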 The note with it: primary human coronary artery smooth muscle cells; actives raise or lower the signal.

Read-out in assay [18]: Tissue Factor, F3 (gene 2152)
Kind of assay: BSK_CASM3C_TissueFactor: BioMAP Diversity Plus: CASM3C Assay for Tissue Factor Biomarker Activity (AID 2283052).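 Further: cell surface tissue factor protein level read by ELISA.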 The note with it: primary human coronary artery smooth muscle cells; actives raise or lower the signal.

Read-out in assay [19]: Interferon-gamma inducible Protein 10 (IP10), CXCL10 (gene 3627)
As to the kind of experiment: BSK_hDFCGF_IP10: BioMAP Diversity Plus: hDFCGF Assay for Interferon-gamma inducible Protein 10 (IP10) Biomarker Activity (AID 2283053). The note with it: primary human foreskin fibroblasts; actives raise or lower the signal. A digest of the protocol: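 ELISA quantification of IP-10 after a 24 h chemical exposure of human dermal foreskin fibroblast primary cultures. Both increases and decreases versus DMSO fitted.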

One molecule from PubChem BioAssay (EPA / NIEHS) can be followed below.

Values joined by “and” are separate entries in the source; they are usually repeats but may differ in a detail not shown here. Equal entries are not always repeated. A structure can be active in one record and inactive in another. Active and inactive are the calls of the source. How the source made its calls: active means hit-call score of the fitted dose curve at least 0.9, where 1 is the maximum; inactive means score below 0.9.

In the case of `[Cd+2].[Cl-].[Cl-]`, the AC50 was 31.6 µM (active) and 27.1 µM (active) in [1]; 20 µM (active) in assay [2]; 3.97 µM (active) in assay [4]; 29.9 µM (active) in assay [5]; 4.02 µM (active) and 2.92 µM (active) in assay [6]; 26 µM (active) in assay [7]. Moreover, the AC50 was 9.22 µM (active) and 6.47 µM (active) in assay [9]; 6.22 µM (active) and 3.72 µM (active) in assay [10]; 6.42 µM (active) and 6.31 µM (active) in assay [11]; 7.14 µM (active) and 4.39 µM (active) in [12]; 2.7 µM (active) and 2.27 µM (active) in [13]; 4.6 µM (active) and 4.58 µM (active) in assay [14]. The concentration at half-maximal activity (AC50) is 3.68 µM (active) and 2.71 µM (active) in assay [15]; 15.4 µM (active) and 15.2 µM (active) in assay [16]; 5.81 µM (active) and 8.45 µM (active) in assay [18]; 15.9 µM (active) and 13.5 µM (active) in [19]. Besides, the result in [2], in [3], in [4], in assay [5], in assay [7] and in assay [8] was inactive. The result in assay [17] was inactive.

What is called AC50 is the concentration at which the activity in the assay is half-maximal.
